In PubChem BioAssay (EPA / NIEHS):
The source made the active and inactive calls. The calls were made as follows: active = hit-call score of the fitted dose curve at least 0.9, where 1 is the maximum; inconclusive = response in the unintended direction; inactive = score below 0.9.

Molecular target: Estrogen receptor (Homo sapiens) (UniProt P03372)
Experiment: OT_ER_ERaERa_1440: Odyssey Thera (OT) 24-hour HEK293T Protein-Complementation Assay for Estrogen Receptor-alpha/-alpha Homodimer (AID 2283349);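 also: hits raise fluorescence above DMSO for agonists and antagonists alike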
Experimental: OT_ER_ERaERa_1440 is a cell-based assay that uses HEK293T, a human kidney cell line, with measurements taken at 24 hours after chemical dosing in a 384-well plate.OT_ER_ERaERa_1440 is one of one assay component(s) measured or calculated from the OT_ER_ERaERa_1440 assay. It is designed to make measurements of protein fragment complementation, a form of binding reporter, as detected with fluorescence intensity signals by Protein-fragment Complementation technology.Data from the assay component OT_ER_ERaERa_1440 was analyzed into 1 assay endpoint. This assay endpoint, OT_ER_ERaERa_1440, was analyzed in the positive analysis fitting direction relative to DMSO as the negative control and baseline of activity. Using a type of binding reporter, measures of receptor for gain-of-signal activity can be used to understand the binding at the pathway-level as they relate to the gene ESR1. Furthermore, this assay endpoint can be referred to as a primary readout, because the performed assay has only produced 1 assay endpoint. To generalize the intended target to other relatable targets, this assay endpoint is annotated to the nuclear receptor intended target family, where the subfamily is steroidal.
Protein-fragment complementation assay, or PCA, is a method for the identification and quantification of protein-protein interactions. In the PCA, the proteins of interest ("bait" and "prey") are each covalently linked to fragments of a third protein (e.g. DHFR, which acts as a "reporter"). Interaction between the bait and the prey proteins brings the fragments of the reporter protein in close proximity to allow them to form a functional reporter protein whose activity can be measured. The OT ER alpha / ER alpha assay is a homodimer PCA of the ligand binding domain (amino acids 310-547) of human ER alpha stably expressed in HEK293T cells. […] Fluorescent signal in the basal state of the assay is very low and is primarily punctuate and cytoplasmic. Modulation of this assay is quantified as an increase in mean fluorescence intensity in the nucleus (for agonists) or in the nucleus and cytoplasm (antagonists) relative to vehicle controls, and can be quantified on a high content imaging device or a laser scanning cytometer. The latter instrument is favored for this assay because of the rapid mode of data acquisition, the ability to acquire data from the entire cell population in a well (as opposed to a fraction of the well on the high content devices) and the larger dynamic range typically achieved with this instrument. To assess sensitivity of the ER alpha/ER alpha LBD assay to ligand, cells were treated with the ER agonist 17 beta-estradiol (E2) in 10-point concentration- response format for 24 hours and monitored response on a laser scanning plate cytometer (Acumen eX3; TTP Lab Tech).

Chain of Estrogen receptor (Homo sapiens) (P03372 whole entry, looked up): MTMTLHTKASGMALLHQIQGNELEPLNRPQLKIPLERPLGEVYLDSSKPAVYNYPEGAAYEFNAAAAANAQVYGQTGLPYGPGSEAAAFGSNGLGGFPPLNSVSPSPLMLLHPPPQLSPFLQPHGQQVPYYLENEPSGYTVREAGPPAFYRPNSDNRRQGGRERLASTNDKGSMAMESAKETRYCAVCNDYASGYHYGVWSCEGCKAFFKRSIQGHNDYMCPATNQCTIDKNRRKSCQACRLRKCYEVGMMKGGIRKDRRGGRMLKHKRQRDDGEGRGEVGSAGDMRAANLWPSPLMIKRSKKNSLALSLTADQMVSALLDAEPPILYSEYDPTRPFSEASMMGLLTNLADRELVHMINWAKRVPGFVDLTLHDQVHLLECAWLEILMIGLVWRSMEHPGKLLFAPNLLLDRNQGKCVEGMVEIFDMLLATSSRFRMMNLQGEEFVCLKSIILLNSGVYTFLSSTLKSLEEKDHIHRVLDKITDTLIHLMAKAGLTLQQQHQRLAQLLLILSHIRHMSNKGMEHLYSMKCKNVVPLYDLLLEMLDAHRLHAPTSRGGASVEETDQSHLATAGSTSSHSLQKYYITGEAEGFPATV

Row | SMILES | outcome | AC50
1 | Cc1cc(C)cc(O)c1 | inactive | 
2 | c1ccc(B(c2ccccc2)c2ccccc2)cc1 |  | 78.5 µM (active)
3 | CCN(Cc1cccc(S(=O)(=O)O)c1)c1ccc(C(=C2C=CC(=[N+](CC)Cc3cccc(S(=O)(=O)O)c3)C=C2)c2ccc(O)cc2S(=O)(=O)[O-])cc1 | inactive | 
4 | O=S(=O)(O)c1ccc2ccccc2c1 | inactive | 
5 | O=C(OCCOCCOCCOC(=O)c1ccccc1)c1ccccc1 | inactive | 
6 | CC/C=C\CCOC(C)=O | inactive | 
7 | CCCCCCOC(=O)c1ccccc1O | inactive | 
8 | CC(Cc1ccc(O)c(O)c1)C(C)Cc1ccc(O)c(O)c1 (stereo not drawn) |  | 11.9 µM (active)
9 | C1COCCN1 | inactive | 
10 | C#C[C@]1(O)CC[C@H]2[C@@H]3CCc4cc(OC)ccc4[C@H]3CC[C@@]21C |  | 17.1 µM (active)
11 | COC(=O)C1CCC(C(=O)OC)CC1 (stereo not drawn) | inactive | 
12 | CCCCC(CC)COP(=O)(O)OCC(CC)CCCC (stereo not drawn) | inactive | 
13 | CC(CCl)OP(=O)(OC(C)CCl)OC(C)CCl (stereo not drawn) | inactive | 
14 | CNC(=S)NC | inactive | 
15 | [Co] | inactive | 
16 | C(=C(c1ccccc1)c1ccccc1)c1ccccc1 |  | 43.1 µM (active)
17 | CN(C)Cc1ccccc1O | inactive | 
18 | OC[C@@H](O)[C@@H](O)[C@H](O)[C@@H](O)CO | inactive | 
19 | CCCCOc1ccc(N)cc1 | inactive | 
20 | CCCCCCC(C)OC(=O)CCCCC(=O)OC(C)CCCCCC (stereo not drawn) | inactive | 
21 | CC(C)OC(=O)c1ccccc1C(=O)OC(C)C | inactive | 
22 | CCCCCCOC(=O)c1ccccc1 | inactive | 
23 | Cc1ccc(S(=O)(=O)NCl)cc1 | inactive | 
